Data: PubChem BioAssay AID588475 (Sanford-Burnham Center for Chemical Genomics, 2011)
Among all 350,000 compounds or so, about 2,100 (0.6%) were called active. This is one part of a sample in which actives are shown more often than they occur.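 How the source made its calls: active means inhibition of the ligand-induced calcium signal above about 50% at the single tested concentration (limit read from the data); inactive means the rest.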

Assay: blockers of CRF-evoked CRF-R2/CRF-BP calcium response – cell-based, HEK293, calcium dye fluorescence, uHTS, primary screen (AID 588475)
Conditions: CRF-induced calcium fluorescence, at 11.8 µM, stronger effect = higher value

inhibition, active:
COC(=O)C(NC(=O)c1ccc(OC)cc1)(Nc1ncc(S(=O)(=O)c2ccc([N+](=O)[O-])cc2)s1)C(F)(F)F (centres undefined) 72.6%, COCC(C)n1c(SCc2ccc(C(=O)OC)o2)nc2ccccc2c1=O (centres undefined) 51.9%, Cc1cccc(N(C(=O)c2sc(C)nc2C)C(C(=O)NCC2CCCO2)c2ccccc2)c1 (centres undefined) 54.8%, O=C(C1CC(=O)N(c2ccc(Br)cc2)C1)N1CCCC1 (centres undefined) 76.7%, COC(=O)C(CC(=O)Nc1cc(C)ccc1C)Nc1ccccc1OC (centres undefined) 70.2%, Cc1ccnc(N2CCCC(C(=O)NC3CC3)C2)n1 (centres undefined) 50.4%, Cn1nc(N)c2ncc(C(Cl)(Cl)Cl)nc21 73.4%, Cc1nc2ccc(NC(=O)c3cccc(S(=O)(=O)N4CCOCC4)c3)cc2s1 116%, COC(=O)c1nc2n(n1)C(c1ccc([N+](=O)[O-])cc1)C(C(=O)Nc1ccc(Cl)cc1)=C(C)N2 (centres undefined) 56.3%, CN(C)CCN(C(=O)CN1C(=O)c2ccccc2C1=O)c1nc2cc3c(cc2s1)OCCO3 85.2%, CCOC(=O)C(CC)/C(C)=N\NC(=O)c1cccc(C)c1 (centres undefined) 89%, CCN(CC)C(=O)CSc1ncnc2c1cnn2-c1ccccc1 55.8%, O=[N+]([O-])c1cc(Br)c(O)c(/C=N/Nc2nc3ccccc3s2)c1 67.2%, O=C(NNc1c2ccccc2nc2ccccc12)c1cc2ccccc2cc1O 53.2%, Cc1ccc(NS(=O)(=O)c2cccs2)cc1S(=O)(=O)N1CCCCCC1 122%, O=C(Cn1cnc([N+](=O)[O-])n1)NCCc1ccccc1 67.5%

inhibition, inactive:
CCC(C)C(NC(=O)C1CCC(=O)N1C(=O)OCc1ccccc1)C(=O)NC(C(=O)N1CCCC1C(N)=O)C(C)CC (centres undefined) 2.28%, CC1CC(C)CN(C(=O)C2CC(=O)N(c3ccc(F)cc3)C2)C1 (centres undefined) -0.72%, COc1cccc(NC(=O)Nc2ccc(F)cc2)c1 -2.92%, Cc1c(OC(C)C(=O)NCC2CCC(C(=O)O)CC2)ccc2c1oc(=O)c1ccccc12 (centres undefined) 4.13%, O=C(COC(=O)c1cncc(Br)c1)Nc1ccc(S(=O)(=O)N2CCOCC2)cc1 5.84%, Cc1nc2c(-c3ccccc3)c(C)[nH]n2c(=O)c1Cl 42.5%, COc1ccc(C2=NOC(Cn3nc(C(=O)NCc4ccc5c(c4)OCO5)cc3-c3ccccc3)C2)cc1 (centres undefined) 1.87%, COc1ccc(-c2ccc(CCC(=O)O)n2NC(=O)c2ccc(C(C)(C)C)cc2)cc1 7.59%, CSc1nnc(-c2ccc(C(F)(F)F)cn2)o1 4.97%, O=C(Nc1ccc(S(=O)(=O)N2CCOCC2)cc1)c1ccc2ncsc2c1 1.25%, Cc1nc2sc(C(c3ccco3)N3CCC4(CC3)OCCO4)c(O)n2n1 (centres undefined) 11.4%, COc1ccccc1-n1c(C)nc2cc(C(=O)NCc3ccc4c(c3)OCO4)ccc21 20.9%, O=C(OC1CCCCC1=O)c1cccc(S(=O)(=O)NCc2ccccc2)c1 (centres undefined) 12.8%, COCc1[nH]nc2c1C(C1C=CCCC1)C(C#N)=C(N)O2 (centres undefined) -8.71%, CC(CO)(CO)NC(=O)c1ccc(=O)[nH]n1 2.66%, O=[N+]([O-])c1ncc(Br)cc1Nc1ccccc1 17.9%, O=S(=O)(Nc1ccccc1N1CCOCC1)c1ccc(Cl)s1 -0.68%, CCOC(=O)N1CCN(S(=O)(=O)c2cc3c(cc2C)NC(=O)CO3)CC1 -1.54%, CN1CCN(C2=NCCO2)CC1 0.22%, COc1ccc2nc(N3C(=O)C(O)=C(C(=O)c4ccco4)C3c3ccco3)sc2c1 (centres undefined) 3.47%, CCn1cc(/C=C(\NC(=O)c2cc(OC)c(OC)c(OC)c2)C(=O)N2CCN(C)CC2)c2ccccc21 -8.31%, Cc1cc(NC(=O)CN2C(=O)NC(CCc3ccccc3)C2=O)no1 (centres undefined) 5.91%, CN1CCN(CC(=O)C23CC4CC(CC(C4)C2)C3)CC1 7.99%, O=C(COc1ccc(Cl)cc1)NCCSc1ccccc1 9.25%, O=C(OCC(=O)N1CCc2ccccc21)c1ccc([N+](=O)[O-])cc1 -3.17%, Cc1ccccc1-c1cc(C(=O)NCc2cccs2)n(CC2CC(c3cccnc3)=NO2)n1 (centres undefined) 9.77%, O=C1/C(=C/c2cccs2)CCc2ccccc21 -1.09%, Cc1nc(C)c(C(=O)N(c2ccc(C)c(C)c2)C(C(=O)NCc2ccco2)c2ccccc2)s1 (centres undefined) -3.65%, CCCC(=O)Nc1cc(OCC)c(NC(=O)NC2CCCCC2)cc1OCC 15.3%, Cc1c(NC(=O)c2coc(=O)c(Br)c2)c(=O)n(-c2ccccc2)n1C -18.5%, Cc1cc(OC(=O)c2ccc(Cl)cc2)cc(=O)n1C 11.4%, N#CCc1c[nH]c2ccc([N+](=O)[O-])cc12 2.31%, CCN(CC(=O)Nc1cc(Cl)ccc1C)C(=O)CN1C(=O)NC2(CCCC2)C1=O -3.2%, O=C(Nc1cc(-c2ccccc2)nn1-c1ccccc1F)c1ccc([N+](=O)[O-])cc1 -5.97%, C/C(=N\Nc1ccccc1)c1cccs1 -0.14%, COCCCNC(=O)c1ccc(CNS(=O)(=O)c2ccc(NC(C)=O)cc2)cc1 -2.43%, COc1ccc(CCN2C(=O)C(C)=C(C)C2=O)cc1OC -6.13%, COc1ccc(Cl)cc1NC(=O)CN(C)C(=O)c1cc2ccccc2cc1OC 9.16%, CC1CCN(C(=O)/C(=C\c2ccccc2)NC(=O)c2ccccc2)CC1 8.16%, S=c1[nH]ccn1-c1ccc(Cl)cc1 -16.2%, CCOc1ccc(NC(=O)CCC(=O)NNC(=O)NC2CCCCC2)cc1 9.93%, O=C(Nc1ccc(S(=O)(=O)Nc2ccccn2)cc1)c1ccccc1 -0.79%, CCn1nc(C)c(NC(=O)/C=C/c2ccc(OC)c(COc3ccc(Br)cc3)c2)c1C 30.8%, Cc1cccc(CSc2nnc(C)c(=O)n2N)c1 18.4%, O=C(O)c1ccc(/C=N/NC(=S)NCc2ccccc2)cc1 3.62%, Cc1cc(C)c2c(=O)[nH]c(SCC(=O)Nc3ccc(Br)cc3)nc2n1 -6.59%, CCOC(=O)/C(C#N)=C\c1c(C)cc(C)c(COC(C)=O)c1C 3.93%, CC1C(=O)Nc2ccccc2N1C(=O)c1ccc(F)cc1F (centres undefined) 16%, CCCn1nc(Oc2nc(NC(C)C)nc(N(C)C)n2)ccc1=O 2.18%, OCC1OC(n2cnc3c(N4CCCC4)ncnc32)C(O)C1O (centres undefined) -7.64%, O=C(Nc1c2c(nn1-c1ccccc1)CS(=O)(=O)C2)C1CCCC1 7.96%, O=C(Nc1nnc(C2=COCCO2)o1)c1ccc([N+](=O)[O-])s1 -4.65%, O=C(CN1CCOC1=O)N1CCCC(Nc2ccc(F)c(F)c2)C1 (centres undefined) 0.32%, COc1ccc(C2C(C#N)=C(N)Oc3n[nH]c(C)c32)cc1CN1CCN(c2ccc(F)cc2)CC1 (centres undefined) 3.36%, COc1ccccc1N(C)C(=O)c1cc(S(=O)(=O)N2CCc3ccccc32)cn1C -4.87%, Cc1cc([N+](=O)[O-])c(NC2CCCCC2)c([N+](=O)[O-])c1 -26.8%, Cc1cc([N+](=O)[O-])ccc1NCc1cccc([N+](=O)[O-])c1 34.2%, COc1ccccc1C(=O)Nc1ccc(C)c(S(=O)(=O)N2CCCCC2)c1 -0.27%, CN(CC(=O)Nc1cccc(F)c1)C(=O)CC1CCCC1 -9.75%, CCCC(O)(CCC)C(=O)NN(C(=O)CCl)c1cccc(C)c1 4.46%, COc1cc(OC)cc(-c2c(C#Cc3ccsc3)c3cc(-c4ccc(SC)cc4)ccc3n2C)c1 1.84%, CN(C)C(=O)c1nc2ccc(Cl)cn2c1CNCc1cccc(OC(F)(F)F)c1 21%, Cc1c(Br)ccc(NC(=O)COc2ccccc2C(N)=O)c1C -2.05%, CCn1c(SCC(=O)NC2CC2)nnc1-c1ccccc1OC 18.7%, CC(C)[C@H](NC(=O)N1CCn2c1nc1ccccc12)C(=O)NCCc1ccccc1 2.7%, Cc1c(C(=O)OCC(=O)N(CCC#N)c2ccccc2)oc2c1ccc1ccccc12 -18.4%, O=C(N/N=C/c1cc(Br)c(O)c([N+](=O)[O-])c1)C(O)(c1ccccc1)c1ccccc1 4.64%, CCc1nc2ccccc2n(CCOCCOCCn2c(=O)c(CC)nc3ccccc32)c1=O -9.64%, CCNC(=O)CC1C(=O)N(c2ccc(F)cc2)C(=O)N1CCc1sccc1C (centres undefined) 3.16%, CCCOc1ccc(CNC(=O)C2CCN(c3nn4c(=O)cc(C)nc4s3)CC2)cc1 4.13%, O=C(Cc1ccc(Br)cc1)NCCc1ccccc1 -0.6%, O=C(O)C(NS(=O)(=O)c1cccc2nsnc12)c1ccccc1 (centres undefined) 8.07%, O=C(COc1ccc(NC(=O)c2ccccc2[N+](=O)[O-])cc1)c1ccc(F)cc1 20.8%
